Data on 76 molecules can be found in PubChem BioAssay AID651650 (Sanford-Burnham Center for Chemical Genomics, 2012).

The target of this assay is Neuropilin-1 (Homo sapiens) (UniProt O14786). In words: blockers of CendR peptide binding to NRP-1 – biochemical, FP and AlphaScreen panel, dose response (AID 651650). The following applies: NRP-1 b1b2 / RPARPAR peptide binding, FP or AlphaScreen; run 1, at 100 µM (top of the series).
Chain of Neuropilin-1 (Homo sapiens) (O14786 whole entry, looked up): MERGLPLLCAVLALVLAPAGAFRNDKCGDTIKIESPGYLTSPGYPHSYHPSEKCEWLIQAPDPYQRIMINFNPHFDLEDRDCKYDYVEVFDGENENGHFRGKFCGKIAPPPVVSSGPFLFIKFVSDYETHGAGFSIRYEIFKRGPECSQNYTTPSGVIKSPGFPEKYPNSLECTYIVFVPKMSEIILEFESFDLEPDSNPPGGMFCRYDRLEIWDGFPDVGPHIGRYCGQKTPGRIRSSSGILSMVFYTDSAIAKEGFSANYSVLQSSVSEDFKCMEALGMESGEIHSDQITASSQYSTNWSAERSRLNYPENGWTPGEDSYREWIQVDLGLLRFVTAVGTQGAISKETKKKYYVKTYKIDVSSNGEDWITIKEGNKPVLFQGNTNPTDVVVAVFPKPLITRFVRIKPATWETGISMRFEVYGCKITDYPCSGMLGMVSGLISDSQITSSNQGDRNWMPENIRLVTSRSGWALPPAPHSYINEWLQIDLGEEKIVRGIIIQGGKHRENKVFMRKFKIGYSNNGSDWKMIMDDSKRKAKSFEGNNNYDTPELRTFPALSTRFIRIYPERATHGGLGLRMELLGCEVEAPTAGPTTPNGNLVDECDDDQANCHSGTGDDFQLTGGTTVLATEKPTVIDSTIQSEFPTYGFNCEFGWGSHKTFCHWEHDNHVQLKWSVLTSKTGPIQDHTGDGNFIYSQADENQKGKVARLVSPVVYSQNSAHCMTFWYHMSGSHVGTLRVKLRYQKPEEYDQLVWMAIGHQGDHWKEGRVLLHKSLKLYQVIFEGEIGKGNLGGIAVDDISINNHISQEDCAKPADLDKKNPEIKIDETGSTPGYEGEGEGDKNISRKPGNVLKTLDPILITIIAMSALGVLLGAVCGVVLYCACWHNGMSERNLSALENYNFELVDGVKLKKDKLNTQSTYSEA

On to `COc1ccc(-c2csc(NCCc3nc4cc(C(=O)NCCCO)ccc4n3Cc3ccc(C)cc3)n2)cc1`, for which the inhibition (in general, the change of the read-out against control, counted positive when it falls) worked out at 90.9%.

For the molecule `O=C(Nc1ccc(N2CCOCC2)cc1)c1cc(-n2cnnc2)ccc1Cl`, the inhibition stood at 55%.

As for `O=C(NNc1ncnc2c1cnn2-c1ccc(F)cc1)c1ccco1`, the inhibition stood at 25.9%.

As for `CC1(c2ccccc2)CC(C)(C)n2c(O)c(C3=NC(=S)NC3=O)c3cccc1c32` (stereo unspecified), the inhibition was 12.3%.

Take `COc1ccc(/C=N/NC(=O)c2cc(C(C)(C)C)[nH]n2)cc1COc1ccc(F)cc1F`: the inhibition amounted to 26%.

Regarding `O=C(NNC(=O)c1ccccc1Cl)c1cccnc1`, the inhibition was found to be 94%.

On to `CSCCC(NC(=O)c1ccc(Cl)cc1Cl)C(=O)NCC(c1cccs1)N(C)C` (stereo unspecified), for which the inhibition worked out at 31.9%.

As to `CCOC(=O)c1ccc(NC(=O)CN2CCc3ccccc3C2)cc1`, the inhibition turned out to be 1.94%.

Consider `COc1cccc(N2[C@@H](CC(C)=O)c3ccc(/C=C/C(C)=O)cc3S2(=O)=O)c1`, for which the inhibition turned out to be 10.9%.

For `COc1ccc(NC(=O)CN2CCN(c3c(C)cc(C)cc3C)CC2)cc1`, the inhibition is 2.2%.

With `O=Cc1ccc(-c2ccccc2C(=O)O)o1`, the inhibition worked out at 51.8%.

For `O=C(O)C1CCN(C(=O)c2ccc(Cl)cc2)CC1`, the inhibition turned out to be 32%.

On to `Nc1ccc(C(=O)Nc2ccc(Nc3ccncc3)cc2)c([N+](=O)[O-])c1`, for which the inhibition worked out at 102%.

Regarding `N#Cc1ccc(COC(=O)c2cnc(Cl)c(Cl)c2)cc1`, the inhibition worked out at 36.5%.

With `O=C(O)c1cc(NCc2ccc(F)cc2)ccc1N1CCOCC1`, the inhibition stood at 46.8%.

On to `CCCCOc1ccc(C(=O)N/C(=C/C=C/c2ccccc2)C(=O)NCCCO)cc1`, for which the inhibition came out at 10.5%.

With `Cc1c(CC(=O)O)c(=O)oc2cc(OCc3ccc(F)cc3Cl)ccc12`, the inhibition is -12.1%.

For the molecule `CCN(C[C@H]1N[C@@](CC)(C(=O)OC)[C@H]2C(=O)N(C)C(=O)[C@@H]12)S(=O)(=O)c1ccc(OC)cc1`, the inhibition was determined as 30.5%.

On to `COc1ccc(C(C(=O)NC(C)(C)C)N(C(=O)CCC(=O)Nc2cc(C)on2)c2c(C)cccc2C)cc1` (stereo unspecified), for which the inhibition was found to be 42.7%.

Turning to `O=C(NCCCN1CCCCCC1)c1ccc(CS(=O)(=O)Cc2ccccc2F)o1`, the inhibition was determined as 40.3%.

Regarding `COCCNC(=S)N(CCc1c(C)[nH]c2ccc(F)cc12)Cc1cccs1`, the inhibition was found to be 34.4%.

On to `CC(C)(C)N(NC(=O)Nc1ccc(Cl)cc1)C(=O)c1ccccc1`, for which the inhibition was 48.3%.

For `Cn1c(=O)c2c(nc(OCc3cccnc3)n2Cc2ccccc2)n(C)c1=O`, the inhibition is 66.1%.

As to `O=C(OCn1nnc2ccccc2c1=O)c1ccc(Br)o1`, the inhibition worked out at 25.4%.

Regarding `Cc1ccc(NC=C(S(=O)(=O)c2ccccc2)S(=O)(=O)c2ccccc2)cc1`, the inhibition was -22.8%.

With `CC(=O)Nc1ccc(NC(=O)C2CC(=O)N=C(N)S2)cc1` (stereo unspecified), the inhibition stood at 95.5%.

For `CCC1=C(OC(=O)N(CC)CC)N2C(=O)OC(=NCC(=O)OC)[C@]2(Cc2ccccc2)[C@H]2C1=CC[C@H]1C(=O)N(CC(=O)OC)C(=O)[C@H]12`, the inhibition worked out at 70.2%.

`CN(C(=O)COC(=O)c1nc(-c2ccccc2)n(-c2ccccc2)n1)C1CCS(=O)(=O)C1` (stereo unspecified): the inhibition was -0.283%.

`Cc1cc2cc(CNC(=O)c3ccco3)ccc2n1C`: the inhibition came to 40.6%.

Turning to `O=c1c2ccccc2nc2n1C(CSc1ccc(F)cc1)CS2` (stereo unspecified), the inhibition is 101%.

As for `CC(=O)C(C(c1ccccc1)N1CCCc2ccccc21)N1CCOCC1` (stereo unspecified), the inhibition turned out to be 54%.

As to `CSc1cccc(CN2CCN(Cc3ccccc3)C(CCO)C2)c1` (stereo unspecified), the inhibition came to 48.8%.

`CC(=O)Nc1ccccc1OCC(=O)N(Cc1ccccc1)C(C)C`: the inhibition is 18.2%.

Consider `CCC1CCCCN1CCCNC(=O)C1CCCN(S(=O)(=O)N2CC(C)CC(C)C2)C1` (stereo unspecified), for which the inhibition amounted to 60.7%.

Take `O=C(Cc1ccc(F)cc1)N1CCN=C1SCc1ccc([N+](=O)[O-])cc1`: the inhibition turned out to be 18.7%.

In the case of `CCn1c(N)c(C(=O)NCc2cccnc2)sc1=S`, the inhibition worked out at 100%.

Take `CC(C)c1ccc(S(=O)(=O)N2CCN(C(=O)CN3C(=O)c4ccccc4C3=O)CC2)cc1`: the inhibition turned out to be 64.7%.

As to `O=C(CN1C2=NCCN2c2ccccc21)c1ccco1`, the inhibition worked out at 0.0631%.

Take `O=C(c1ccco1)N1CCN(C(=O)c2ccccc2OC(=O)C23CC4CC(CC(C4)C2)C3)CC1`: the inhibition is 74.6%.

As to `CCCn1c(C)cc(C(=O)CSc2nc3nc(C)cc(C)n3n2)c1C`, the inhibition worked out at 5.46%.

`COc1ccccc1C(=O)NC(=O)CSc1nncn1C`: the inhibition was determined as 30.4%.

With `CC(NCCOCCOc1ccccc1)c1ccccc1` (stereo unspecified), the inhibition is 39.6%.

For `CC(C)(C)C(=O)COC(=O)c1cc(-c2ccncc2)nc2ccccc12`, the inhibition worked out at 19.4%.

With `CCc1ccc(NC(=O)CCn2nc(C)c(S(=O)(=O)N3CCCCC3)c2C)cc1`, the inhibition stood at 51.9%.

As for `O=c1[nH]c(Nc2ccccn2)cc2ccccc12`, the inhibition turned out to be 81.1%.

Turning to `O=C(CSc1nc2ccc(Cl)cc2[nH]1)NCCc1ccccc1`, the inhibition is 18.8%.

For the molecule `C[C@@H]1CC=C[C@H]2[C@H]1C(=O)N(Cc1ccccc1)[C@H]2c1ccc(/C=C/c2ccccc2)cc1F`, the inhibition was found to be 48.3%.

Take `CCOC(=O)C1=C(C)NC2=C(C(=O)CCC2)C1c1cn(Cc2ccc(Cl)cc2Cl)nc1-c1ccccc1` (stereo unspecified): the inhibition was 72.6%.

Take `CN(C)Cc1cc(C(F)(F)F)ccc1C(O)(c1ccccc1)c1ccccc1`: the inhibition was -5.25%.

On to `CCOc1ccc(S(=O)(=O)NNC(=O)c2cc3ccccc3o2)cc1`, for which the inhibition came to 1.91%.

As to `CCCc1c(O)c2ccccc2[nH]c1=O`, the inhibition came to 5.68%.

As for `O=C1N[C@H](Cc2c[nH]c3ccccc23)COC(=O)[C@H](Cc2ccc(F)cc2)C/C=C\C[C@H]1CC(=O)N(CCO)Cc1ccccc1`, the inhibition is 41.5%.

In the case of `O=[N+]([O-])c1cc(-c2csc(NCCc3nc4cc(C(F)(F)F)ccc4n3CCCO)n2)ccc1Cl`, the inhibition turned out to be 33.1%.

In the case of `COc1cccc(OCC(=O)NNC(=S)Nc2ccc(Cl)cc2Cl)c1`, the inhibition came to 27.2%.

Consider `Cc1ccc(C(=O)N/C(=C\c2ccc(-c3ccccc3[N+](=O)[O-])o2)C(=O)NCCCN2CCOCC2)cc1`, for which the inhibition is 13.2%.

On to `O=C(NNC(=O)c1csc(N2CCOCC2)n1)c1ccc(=O)[nH]c1`, for which the inhibition was 39.8%.

On to `CC(=O)C(=Cc1ccc(Cl)cc1)C(=O)c1ccccc1`, for which the inhibition was found to be 27.1%.

With `COc1ccc(C(=O)N2CCC(C(=O)NCc3ccccn3)CC2)cc1`, the inhibition worked out at 20.9%.

Turning to `CCn1c(=O)c(C(=O)NCCNCCO)c(O)c2ccccc21`, the inhibition was determined as 26.5%.

Regarding `COC(=O)[C@@]1(Cc2ccc(OC)cc2)[C@H]2c3cc(C(=O)N4CCCC4)n(CCN4CCOCC4)c3C[C@H]2CN1C(=O)c1ccccc1`, the inhibition stood at 38.7%.

Consider `N=C1C(=O)OCC1c1cc(Cl)ccc1NC(=O)Nc1ccccc1` (stereo unspecified), for which the inhibition was determined as 47.4%.

Regarding `CCCN=C1N/C(=C\c2ccco2)C(=O)N1c1ccccc1`, the inhibition is 3.93%.

As for `Cc1ccsc1C(=O)N1CCCC(CO)(Cc2ccccc2F)C1` (stereo unspecified), the inhibition was determined as 17.8%.

With `Cc1ccc(C(=O)N/C(=C\c2sccc2C)C(=O)NCc2ccco2)cc1`, the inhibition came out at 53.9%.

Regarding `O=C(O)CCCC(=O)N1CCc2cc(S(=O)(=O)N3CCc4ccccc43)ccc21`, the inhibition was -2.42%.

As to `COC(=O)CCCC1=CC2=CC(=O)C(C)(OC(=O)c3cccs3)C(=O)C2=CN1CCCCO` (stereo unspecified), the inhibition worked out at 38.6%.

As for `COc1c2ccc(C(=O)NCc3cc(C(F)(F)F)cc(C(F)(F)F)c3)cc2nn1C`, the inhibition is 38.2%.

Take `C=C(C)C1CC=C(C)/C(=N\NC(=O)CNc2ccccc2OC)C1` (stereo unspecified): the inhibition was -8.81%.

As to `CC(=O)/C(=N\Nc1ccc(Cl)cc1Cl)Sc1cccc2cccnc12`, the inhibition was found to be 24.8%.

Take `Cc1cc(N/C(=N/S(=O)(=O)c2cc(F)ccc2F)c2ccccc2)n(-c2ccccc2)n1`: the inhibition is -9.15%.

As for `Cc1nn(-c2ccccc2)c(C)c1C(=O)OCC(=O)Nc1ccccc1`, the inhibition worked out at 20.2%.

As for `Cc1cn([C@H]2C[C@H](O)[C@@H](CCC(=O)NCCc3ccc4ccccc4c3)O2)c(=O)[nH]c1=O`, the inhibition stood at 22.6%.

With `CN(Cc1cnn(C)c1)C(=O)c1cc2ccccc2oc1=O`, the inhibition is 29.1%.

Turning to `CCOC(=O)C(NC(=O)CC(C)C)(Nc1sc(C)c(CC)c1C#N)C(F)(F)F` (stereo unspecified), the inhibition was -7.38%.

With `CN(C)CCOC(c1ccc(Cl)cc1)c1ccccn1` (stereo unspecified), the inhibition was 32%.

`O=C(CCCNC(=O)/C(=C\c1ccc(F)cc1)NC(=O)c1ccccc1)OCc1ccccc1`: the inhibition is -33%.
